Laboratory results as given in article PMC4336329 (PLoS ONE, 2015).
Hit rate of the full screen: of about 310,000 compounds, about 14,000 (4.5%) showed an effect of 50% or more. The effect is printed as a negative number. Shown is part of a subset that was picked to be rich in strong results.

Target: human ether-à-go-go-related gene (hERG) potassium channel (human, UniProt Q12809)
Experiment: primary screen, population patch clamp on CHO cells stably expressing hERG; higher = less effect of the substance
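Note: peak tail current of the secondary pulse compared with the same well before compound.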

human ether-à-go-go-related gene (hERG) potassium channel, sequence (Q12809 whole entry, looked up): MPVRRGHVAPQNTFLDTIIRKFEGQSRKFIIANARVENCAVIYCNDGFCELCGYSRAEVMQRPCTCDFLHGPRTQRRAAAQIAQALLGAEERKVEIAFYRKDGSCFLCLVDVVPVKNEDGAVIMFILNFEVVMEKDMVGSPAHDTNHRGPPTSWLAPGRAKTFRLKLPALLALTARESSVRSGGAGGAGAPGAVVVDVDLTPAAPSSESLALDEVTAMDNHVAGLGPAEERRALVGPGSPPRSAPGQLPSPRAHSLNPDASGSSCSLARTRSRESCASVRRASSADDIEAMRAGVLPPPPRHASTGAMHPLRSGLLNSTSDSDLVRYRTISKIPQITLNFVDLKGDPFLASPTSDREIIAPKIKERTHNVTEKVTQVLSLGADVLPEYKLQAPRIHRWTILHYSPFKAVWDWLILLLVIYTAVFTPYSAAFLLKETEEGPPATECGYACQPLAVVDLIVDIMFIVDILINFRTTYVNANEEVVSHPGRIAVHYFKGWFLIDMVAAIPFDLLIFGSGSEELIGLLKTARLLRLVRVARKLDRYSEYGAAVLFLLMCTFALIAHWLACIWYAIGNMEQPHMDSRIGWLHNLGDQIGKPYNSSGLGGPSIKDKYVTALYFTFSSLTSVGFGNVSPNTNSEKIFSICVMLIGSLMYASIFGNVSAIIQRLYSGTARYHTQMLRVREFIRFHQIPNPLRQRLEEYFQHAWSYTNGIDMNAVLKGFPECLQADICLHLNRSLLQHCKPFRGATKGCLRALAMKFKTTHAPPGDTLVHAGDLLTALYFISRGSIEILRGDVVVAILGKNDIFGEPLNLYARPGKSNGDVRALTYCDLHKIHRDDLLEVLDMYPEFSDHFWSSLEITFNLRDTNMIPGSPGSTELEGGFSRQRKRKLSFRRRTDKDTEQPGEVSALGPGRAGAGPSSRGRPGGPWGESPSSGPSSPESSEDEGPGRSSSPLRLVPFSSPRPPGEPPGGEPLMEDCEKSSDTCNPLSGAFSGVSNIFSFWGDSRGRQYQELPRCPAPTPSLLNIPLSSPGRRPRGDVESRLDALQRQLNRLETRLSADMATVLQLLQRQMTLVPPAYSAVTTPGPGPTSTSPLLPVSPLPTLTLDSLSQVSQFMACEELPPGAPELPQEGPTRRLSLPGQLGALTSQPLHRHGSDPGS

| SMILES | hERG current change (%, negative = inhibition) at 10uM [%] |
| --- | --- |
| Cc1nn(-c2ccccc2)c(C)c1NC(=O)COC(=O)CCc1ccccc1 | -10.2 |
| COc1ccc(C(=O)Nc2cccc3ccccc23)cc1 | 1.02 |
| COc1ccc(C(=O)NC2CC2)cc1OC1CCN(Cc2cc(C)cc(C)c2)CC1 | -70.2 |
| CC1CCN(S(=O)(=O)c2cccc(C(=O)Nc3ccccn3)c2)CC1 | -22.1 |
| CC(=O)N1c2ccc(Cl)cc2C2OCCC2C1c1ccco1 (stereo not drawn) | 9.11 |
| COc1ccccc1Cc1nc(-c2cccnc2)no1 | 14.8 |
| O=C(Nc1ccc(Cl)cc1C(=O)N1CCCC1)c1cccc([N+](=O)[O-])c1 | -12 |
| COc1ccc(C(=O)N/C(=C/c2cccs2)C(=O)NCCCn2ccnc2)cc1OC | -7.14 |
| CCOCCCN(C(=O)c1snc(C(N)=O)c1N)C(C(=O)NC1CCCC1)c1ccc(OC)cc1 (stereo not drawn) | -60.5 |
| COc1cc(-c2nc(-c3cccc(C)c3)no2)cc(OC)c1OC | 0.668 |
| Cc1ccc(-c2noc(CCC(=O)NCCCN3CCN(c4cccc(Cl)c4)CC3)n2)cc1 | 2.45 |
| O=c1[nH]c(=S)n(Cc2ccc(F)cc2)c(O)c1C=NCCCn1ccnc1 | -60.3 |
| CCN(CC)c1ccc(S(=O)(=O)N2CCOCC2)cc1NC(=O)CSC(=S)N1CCCC1 | -32.2 |
| N#C/C(=C\c1ccc(-c2cccc([N+](=O)[O-])c2)o1)C(=O)NCCN1CCOCC1 | -47.2 |
| COc1ccc(-n2c(SCc3ccc([N+](=O)[O-])cc3)nnc2-c2ccccc2)cc1 | -24.4 |
| C[C@]12CC[C@@H]3c4ccc(OS(=O)(=O)[O-])cc4CC[C@H]3[C@@H]1CCC2=O.[Na+] | 16.9 |
| Cc1csc2ncnc(NCCc3ccccn3)c12 | -22.4 |
| O=C(NC1CCCCC1)C(c1ccccc1F)N(Cc1ccco1)C(=O)c1ccccn1 (stereo not drawn) | -4.03 |
| CCOc1cc(CNCCN2CCOCC2)ccc1OCc1ccccc1Cl.Cl | -41.8 |
| CCn1cc(CN2CCCC(C(=O)c3ccc(-c4ccccc4)cc3)C2)cn1 (stereo not drawn) | -59.1 |
| O=C(NCc1ccco1)C1CCN(C(=O)c2cc3sccc3n2Cc2ccc(Cl)cc2)CC1 | -64.8 |

| SMILES | hERG current change (%, negative = inhibition) at 10uM [%] |
| --- | --- |
| COc1ccc(C(CCN2CCCCC2)c2c(OC)cc(OC)c3c(-c4ccccc4)cc(=O)oc23)cc1 (stereo not drawn) | -55.1 |
| COc1ccc(C(=O)COC(=O)Cn2cnc3c2c(=O)n(C)c(=O)n3C)c(OC)c1 | 3.76 |
| COc1ccc(-c2coc3cc(OC)cc(O)c3c2=O)cc1 | 24.5 |
| CCn1cc(C(=O)NCCc2ccccc2)c(=O)c2cc(S(=O)(=O)N3CCCC3)ccc21 | 1.7 |
| CCOC(=O)c1c(C)[nH]c(C(=O)COC(=O)CN2C(=O)C3CCCCC3C2=O)c1C (stereo not drawn) | -16.8 |
| O=C(CN1C(=O)c2ccccc2C1=O)Nc1ccccc1 | -0.118 |
| COc1ccc2[nH]c(=O)c(CN(c3ccccc3)S(=O)(=O)c3ccccc3)cc2c1 | 11.2 |
| COc1ccc(S(=O)(=O)N2CCOCC2)cc1NC(=O)COc1ncnc2ccccc12 | 6.62 |
| O=C1c2ccccc2N(Cc2ccc(Cl)cc2)C2=NCCN12 | -13.5 |
| Nc1nc(-c2ccc(Cl)cc2)cn1N | -2.98 |
| Fc1ccccc1-c1nc2c(s1)CCc1onc(-c3ccc(Br)cc3)c1-2 | 11.4 |
| COC(=O)C(c1ccccc1)N1CCCCCC1.Cl (stereo not drawn) | 10.8 |
| CCC(C)[C@H](NC(=O)OC(C)(C)C)C(=O)N/N=C/c1ccc2cc(OC)ccc2n1 (stereo partly drawn) | -13.7 |
| N#CC(=C=[N-])c1nc2ccccc2nc1-[n+]1ccccc1 | -2.11 |
| COCCCNC(=O)c1oc2ccc(S(=O)(=O)N(C)C3CCCCC3)cc2c1C | -4.45 |
| COC(=O)c1ccccc1S(=O)(=O)Nc1ccc(OC)nc1 | -0.17 |
| O=C(COc1ccccc1Cl)c1ccc2c(c1)CCCC2 | -0.256 |
| O=C(O)CCC(=O)N1N=C(c2ccco2)CC1c1ccco1 (stereo not drawn) | -78.1 |
| Cc1ccc(S(=O)(=O)N(CC(=O)Nc2cccnc2)c2cccc(Br)c2)cc1 | -11.5 |
| CCN(CC)C(=O)c1ccc(C)c(Br)c1 | -0.776 |
| CNC(CC(C)C)C(=O)NC1C(=O)NC(CC(N)=O)C(=O)NC2C(=O)NC3C(=O)NC(C(=O)NC(C(=O)O)c4cc(O)cc(O)c4-c4cc3ccc4O)C(O)c3ccc(c(Cl)c3)Oc3cc2cc(c3OC2OC(CO)C(O)C(O)C2OC2C[C@](C)(N)C(O)C(C)O2)Oc2ccc(cc2Cl)C1O (stereo partly drawn) | 9.61 |
